Experimental data from PubChem BioAssay AID1241 (SRMLSC, 2008).
In all, about 1,200 compounds went through this assay and about 840 (70%) were called active. No rule for the calls is given here. So high a share suggests a set chosen from earlier hits. These entries were drawn from the full list. Results with a measured potency or affinity are listed apart.

Assay: NF-kB promoter reporter activators, neuronal cells, dose response, cell-based, SH-SY5Y, luciferase (AID 1241)
Conditions: series mostly up to 30 µM

Row | SMILES | fold induction over control
1 | Oc1ccc(-c2csc(Nc3ncccn3)n2)cc1O | inactive
2 | CC(C)(C)c1ccc(OCCn2ccccc2=O)cc1 | inactive
3 | COc1ccc2oc(C(=O)c3ccccc3)c(N)c2c1 | inactive
4 | COc1ccc2[nH]c(-c3cccc(F)c3)cc(=O)c2c1 | inactive
5 | COc1ccc(C(=S)Nc2ccc(N(C)C)cc2)cc1 | inactive
6 | Cc1nc(-c2ccccc2)sc1-c1ccnn1C | inactive
7 | Nc1ccccc1C#Cc1ccccc1 | inactive
8 | CCOC(=O)c1c(C)oc2c1c(C(c1cccnc1)N1CCCCC1)c(O)c1ccccc12 (stereo not given) | inactive
9 | O=C(Nc1ccc(Cl)cc1F)c1ccccc1Br | inactive
10 | CCOC(=O)c1cnc(SCCc2ccccc2)nc1N | inactive
11 | O=C(O)c1cccc(N=NN2CCCCCC2)c1 | inactive
12 | O=C(O)c1cc(N/N=C/C=C/c2ccccc2)ccc1Cl | inactive
13 | COc1ccccc1OCCN1CSC(=S)N(C)C1 | inactive
14 | CC(C)(C)c1ccc(/C=N/Nc2cccc(C(=O)O)c2)cc1 | inactive
15 | O=C(O)/C=C\C(=O)Nc1ccccc1C#Cc1ccc(Br)cc1 | inactive
16 | Cc1ccccc1Nc1nc2ccccc2s1 | inactive
17 | N=c1c(C(=O)NCc2ccccc2)cc2c(=O)n3ccccc3nc2n1Cc1ccco1 | inactive
18 | O=C(/C=C/Nc1cccc([N+](=O)[O-])c1)c1cccs1 | inactive
19 | CCOc1ccc(NC(=O)c2ccccc2O)cc1 | inactive
20 | Cc1ccc(C(=O)N/N=C2\CCc3ccccc32)c(C)c1 | inactive
21 | CCCSc1nsc(NC(=O)CCC)n1 | inactive
22 | S=C(c1ccc(-c2ccc(Br)cc2)o1)N1CCCCC1 | inactive
23 | Nc1ncn(CC(=O)c2ccccc2)n1 | inactive
24 | CCc1ccc(C(=O)NC(=S)Nc2ccc3c(c2)OCCO3)cc1 | inactive
25 | COc1ccc(-c2nnc(SC(C)C(=O)Nc3cccc(Cl)c3)o2)cc1 (stereo not given) | inactive

Row | SMILES | fold induction over control
26 | Cc1ccc(C(=O)/C=C/Nc2cccc([N+](=O)[O-])c2)o1 | inactive
27 | Cc1ccc(C(=O)CCNc2ccc(F)c(Cl)c2)o1 | inactive
28 | COc1cccc(-c2noc(-c3cccnc3)n2)c1 | inactive
29 | Cc1nn(-c2ccccc2)c(N)c1N=Nc1ccccc1 | inactive
30 | Cc1[nH]n(C(N)=S)c(=O)c1N=Nc1ccc2ccccc2c1 | inactive
31 | Nc1nc(Nc2cccc(F)c2)nc2ccccc12 | inactive
32 | COc1ccc(C2=NN(C(C#N)c3ccc(OC)c(OC)c3)C(c3ccccc3)C2)cc1 (stereo not given) | inactive
33 | Cc1cc2nc(-c3cccnc3SCC(=O)NCc3ccco3)[nH]c2cc1C | inactive
34 | COc1cc(/C=C/C(=O)CC(=O)/C=C/c2ccc(O)c(OC)c2)ccc1O | inactive
35 | COC(=O)CCCSc1nccn1-c1ccccc1 | inactive
36 | O=C(/C=C/Sc1ccccc1)c1ccc(Cl)cc1 | inactive
37 | Cc1ccc(/C=C/C(=O)Nc2ccccc2C(N)=O)cc1 | inactive
38 | CC(=Nc1cccc(C)c1)c1sc2ccccc2c1O | inactive
39 | Oc1ccc(-c2csc(-c3ccccc3)n2)cc1O | inactive
40 | COC(=O)c1cc(-c2c(C)nn(-c3ccccc3)c2C)n[nH]1 | inactive
41 | Cc1ccc(C(=O)Nc2cccc(C(=O)O)c2)cc1 | inactive
42 | O=C(NC1CCCC1)c1cc(-c2cccs2)on1 | inactive
43 | COc1ccc(C(=O)Nc2cccc(OC)c2)cc1 | inactive
44 | O=C(NCCn1ccc2ccccc21)c1ccc2c(c1)OCO2 | inactive
45 | N/C(=N\OC(=O)c1ccc2c(c1)OCO2)c1ccc(Cl)cc1 | inactive
46 | O/N=C/c1ccc(OCc2ccccc2)c(Br)c1 | inactive
47 | Cc1ccc(COc2ccc(/C=N/O)cc2)cc1 | inactive
48 | O=C(NCCc1ccccc1)c1cc(-c2ccco2)on1 | inactive
49 | COc1ccc(/C(N)=N/OC(=O)CSc2ccccc2)cc1 | inactive
50 | O=C(CCSc1ccc(Cl)cc1)Nc1cccnc1 | inactive

Row | SMILES | fold induction over control
51 | Cc1ccc(O)c(/C=N/NC(=O)c2[nH]ncc2Br)c1 | inactive
52 | CCCc1noc(-c2ccc(-c3ccccc3)cc2)n1 | inactive
53 | CCOC(=O)c1c(C)[nH]c(C(=O)Nc2ccc3c(c2)OCO3)c1C | inactive
54 | CCOC(=O)c1cc(C(=O)Nc2ccccc2F)nn1C | inactive
55 | CCOC(=O)c1c(NC(=O)CC(C)C)sc(C(C)=O)c1C | inactive
56 | CC(=O)Nc1ccc(N=Nc2ccccc2)cc1 | inactive
57 | COc1cccc(C(=O)Oc2ccccc2/C=C\C(=O)c2cc3ccccc3o2)c1 | inactive
58 | COc1ccc2cc(CCNC(=O)c3cccs3)c(=O)[nH]c2c1 | inactive
59 | O=C(/C(=C/c1ccc(Cl)cc1)c1nc2ccccc2[nH]1)c1ccccc1 | inactive
60 | CCOC(=O)C1=C(c2ccccc2)O/C(=C(/C#N)C(F)(F)F)S1 | inactive
61 | COc1ccc(-c2cnn3c(N)c(S(=O)(=O)C(C)(C)C)cnc23)cc1 | inactive
62 | Cc1ccc(-c2nc3ccccc3s2)cc1NC(=S)NC(=O)c1ccccc1 | inactive
63 | CCc1nc2ccc(C(=O)O)cc2nc1CC | inactive
64 | CCOc1ccc(NC(=O)c2nsc(Cl)c2Cl)cc1 | inactive
65 | O=C(OCC(=O)N1CCOCC1)c1ccccc1Cc1ccccc1 | inactive
66 | CC(C)(C)c1ccc(NC(=O)Nc2ccc(OCC(=O)N3CCOCC3)cc2)cc1 | inactive
67 | CCc1ccc(NC(=O)c2cc(C(C)C)on2)cc1 | inactive
68 | CCc1ccc(NC(=O)c2ccc3ncsc3c2)cc1 | inactive
69 | Cc1nc2ccc(NC(=O)Cc3ccccc3F)cc2s1 | inactive
70 | O=C(c1ccccc1)c1cnc(-c2ccccc2)s1 | inactive
71 | O=C(O)c1ccc(-c2nc(-c3ccc(Cl)cc3)cs2)cc1 | inactive
72 | Oc1ccc2c(c1)oc1cc(O)ccc12 | inactive
73 | CN=c1scc(C)n1/N=C/c1cc(Br)c(O)c(Br)c1 | inactive
74 | O=C(OCC(F)(F)F)c1cccc(COc2ccc3ccccc3c2)c1 | inactive
75 | COc1ccc(OCc2cccc(C(=O)Nn3cc([N+](=O)[O-])cn3)c2)cc1 | inactive

Row | SMILES | fold induction over control
76 | COc1ccc(C(=O)OCCc2ccc(O)cc2)cc1 | inactive
77 | O=C(COC(=O)C1CCCCC1)Nc1ccc([N+](=O)[O-])cc1 | inactive
78 | Cc1cccn2cc(-c3ccc(Cl)cc3)nc12 | inactive
79 | Cc1ccc(Nc2n[nH]c(C)c2[N+](=O)[O-])c(C)c1 | inactive
80 | CC(=O)c1cc(NC(=O)c2ccccc2)c(=O)oc1C | inactive
81 | CCOC(=O)c1sc(NC(=O)c2ccccc2OC)nc1C | inactive
82 | Cc1ccn2cc(CSc3ccccc3)nc2c1 | inactive
83 | CCSc1nnc(NC(=O)c2ccc(C)cc2)s1 | inactive
84 | Cc1nc(N2CCCCC2)c2c(-c3cccs3)csc2n1 | inactive
85 | Cc1ccc(-c2cc(-c3ccccc3C)[nH]n2)c(O)c1 | inactive
86 | Cc1ccc(C(=O)Oc2oc(-c3ccco3)nc2C=Nc2ccc(Cl)cc2)cc1 | inactive
87 | O=c1[nH]c(-c2ccco2)nc2sc3c(c12)CCCC3 | inactive
88 | c1ccc(-c2ccc(-c3nc(-c4cccnc4)no3)cc2)cc1 | inactive
89 | CC(=O)Nc1ccc2oc(-c3ccccc3)nc2c1 | inactive
90 | C=CCSC(=C(C#N)C#N)c1cc2c([nH]1)CCCC2 | inactive
91 | Cc1ccc(-n2c(C)cc(C(=O)CSc3nncs3)c2C)cc1 | inactive
92 | Cc1ccc(C(=O)/C=C/c2cn(CN3CCN(C)CC3)c3ccccc23)cc1 | inactive
93 | OCCC1CN(Cc2ccc3nsnc3c2)CCN1C1CCCC1 (stereo not given) | inactive
94 | C/C(=N\O)c1sc(-c2ccccc2)nc1C | inactive
95 | C/C(=N\OC(=O)NC(C)C)c1sc(-c2ccc(Cl)cc2)nc1C | inactive
96 | Cc1ccc2c(c1)C(=NC1CCCCC1)c1cc3ccccc3nc1-2 | inactive
97 | Cc1ccc(Nc2nc3ccccc3[nH]2)nc1 | inactive
98 | Cc1ccccc1C(=O)Nc1cccc(NC(=O)Cn2cnc3c(=O)n(C)c(=O)n(C)c32)c1 | inactive
99 | CCOC(=O)c1cc(C(=O)Nc2cccc(C)c2)nn1C | inactive
100 | CCc1ccc(NC(=O)c2onc(C)c2Cl)cc1 | inactive

Row | SMILES | fold induction over control
101 | N/C(=N\OC(=O)c1ccccc1Cl)c1cccnc1 | inactive
102 | COc1ccccc1C(=O)O/N=C(\N)c1ccc(Cl)cc1 | inactive
103 | N/C(=N\OC(=O)c1ccc(Br)cc1)c1ccccc1 | inactive
104 | Cc1ccc(/C(N)=N/OC(=O)c2ccc(F)cc2)cc1 | inactive
105 | Cc1cc(/C=N/NC(N)=S)c(C)n1-c1ccc(Cl)c(Cl)c1 | inactive
106 | COc1cccc(C(=O)Nc2ccc(C3CC3(Cl)Cl)cc2)c1 (stereo not given) | inactive
107 | Cc1onc(-c2c(F)cccc2Cl)c1C(=O)OCn1nnc2ccccc2c1=O | inactive
108 | COc1c(Cl)cc(Cl)cc1/C=C/C(=O)c1ccc(NC(=O)c2cccs2)cc1 | inactive
109 | Cc1ccc(Nc2n[nH]c(C)c2[N+](=O)[O-])cc1C | inactive
110 | Oc1cccc2ccc(/C=C/c3c(F)cccc3Cl)nc12 | inactive
111 | O=C(CCc1nnc(CCCc2ccccc2)o1)NC(C1CC1)C1CC1 | inactive
112 | COc1cc(NC(=O)CSc2nc3ccccc3cc2C)c(C(=O)O)cc1OC | inactive
113 | N/C(=N\OC(=O)COc1cc(Cl)c(Cl)cc1Cl)c1ccccn1 | inactive
114 | N/C(=N\OC(=O)Cc1cccc2ccccc12)c1ccccn1 | inactive
115 | N#Cc1cc2ccccc2nc1SCc1ccccn1 | inactive
116 | Clc1ncccc1-c1nnn(-c2ccccc2)n1 | inactive
117 | Fc1ccc(-n2nnc(-c3cccnc3Cl)n2)cc1 | inactive
118 | Cc1csc(NC(=O)NC2(C(F)(F)F)Oc3ccccc3O2)n1 | inactive
119 | CC(C)c1ccc(NC(=O)c2csnn2)cc1 | inactive
120 | CC(=O)Nc1ccc(N=Nc2ccc(O)cc2)cc1 | inactive
121 | Cc1ccc(NC(=O)Nc2ccc3c(c2)nc(C)n3C)cc1 | inactive
122 | COc1ccc(NC(=O)c2noc3c2CCCCC3)cc1 | inactive
123 | CS(=O)(=O)c1ccc(C(=O)OCc2nnc(-c3ccc(Cl)cc3)o2)cc1[N+](=O)[O-] | inactive
124 | COc1ccc(/C=C/C(=O)c2ccccc2)c(OC)c1 | inactive
125 | Cc1nn(C)cc1/C=C/C(=O)c1cccs1 | inactive
